For 28 compounds, Potency, activity, negative = cell killing and activity change, negative = inhibition results are on record in PubChem BioAssay (NCATS).

In one assay the test system is SKOV3. In words: Primary qHTS to identify gynecologic anti-cancer compounds using libraries of approved drugs and bioactive compounds (AID 1345084). Note: nearly all actives have a fitted effect of over 55% in size. As to conditions: Gynecologic cancer cell panel viability, ATPlite luminescence, 48 h; series mostly up to 57.5 µM. A digest of the protocol:
(§1)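 Cells, 1,000 per well, plated 16 h, then exposed 48 h at 37 C to compounds. Viability by ATPlite luminescence after 15 min at room temperature.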
(In general: Quantitative high-throughput screening tests each substance at several concentrations.)

Another assay deals with Tov-21-G. The description is as above. Particulars: Gynecologic cancer cell panel viability, ATPlite luminescence, 48 h; series mostly up to 57.5 µM. Put shortly: as §1
Background: In ATP-based viability assays light output follows the ATP content of the culture.

The subject of the next assay is Tov112D. The description is as above. As to conditions: Gynecologic cancer cell panel viability, ATPlite luminescence, 48 h; series mostly up to 57.5 µM. A digest of the protocol:
as §1

Assay [1] can be described thus: Drug repurposing screens with cells derived from glioblastoma tumor samples (AID 1345199). Note: nearly all actives have a fitted effect of over 40% in size. Particulars: GBM patient neurospheres viability, ATP luminescence, 48 h. Put shortly: (§2)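 Primary testing used CD133+ neurospheres from four GBM patients, seven concentrations, 48 h exposure and ATP-based viability; confirmation added three slower-growing patient lines.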
A further assay deals with astro. Described as above. As to conditions: viability, ATP luminescence, 48 h; series mostly up to 45.9 µM. Put shortly: as §2
A short description of assay [2]: qHTS assay to identify inhibitors of the type 1 interferon - major histocompatibility complex class I in skeletal muscle: Counter screen cell viability and HiBit confirmation (AID 1347412). For all read-outs here: nearly all actives have a fitted effect of over 60% in size. As to conditions: iHSKM muscle cells + IFN-b, HiBiT or CellTiter-Glo, 24 h; for activity change, negative = inhibition: at 45.9 µM (top of the series). Put shortly: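 Duplicate plates, pinned identically: one read for HiBiT-tagged endogenous HLA-B luminescence, the other for ATP-content viability via CellTiter Glo. Cells were genome-engineered human myoblasts given 4 ng/ml IFN-b; compounds 12-pt, 1:3 from 46 uM final; 24 hr exposure.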

Where “and” joins values, the source holds several entries; their conditions need not be identical. Identical values can stand only once. Records with an inconclusive call do not appear. Values without a mark were called inactive. Calls of active or inactive are those of the source. Calls come from the whole dose curve; as a rule, active = well fitted curve in the direction sought with a large enough effect; inconclusive = small, poorly fitted or top-dose-only effect, or another doubt; inactive = no such curve, though single readings can be large; an effect the other way counts as inactive or inconclusive.
% is set by controls: 0 for no effect and ±100 for the full control effect; potency is the fitted concentration of half-maximal effect.

As to `Cc1c(Cn2c(C)nc3c(C(=O)O)cc(N4CCOCC4)cc32)cccc1C(F)(F)F`, the Potency entry in the assay with SKOV3, in the assay on Tov-21-G and in the assay with Tov112D was “inactive” in each case.

For the compound `COC(=O)C1=C(C)NC(C)=C(C(=O)OCCN2CCN(C(c3ccccc3)c3ccccc3)CC2)C1c1cccc([N+](=O)[O-])c1` (stereo unspecified), the Potency entry in the assay with Tov-21-G, with Tov112D and in the assay with astro was “inactive” throughout. Also, the activity, negative = cell killing in assay [1] (at 45.9 µM (top of the series), tumour line B) is -14.4%. For the same compound, the Potency is 3.16 µM (active) in assay [1] (tumour line A), 16.4 µM (active) in assay [1] (tumour line C) and 15.8 µM (active) in assay [1] (tumour line D).

`CCc1cc2c(cc1N1CCC(N3CCOCC3)CC1)C(C)(C)c1[nH]c3cc(C#N)ccc3c1C2=O`: the Potency result in the assay with Tov-21-G and with Tov112D was “inactive” throughout.

Take `Cc1c(NC(=O)OC[C@@H]2COCCN2)cn2ncnc(Nc3ccc4c(cnn4Cc4cccc(F)c4)c3)c12`: the Potency result with Tov-21-G and in the assay with Tov112D was “inactive” in each case.

As for `COc1cc(-c2nn(C3CCC(N4CCN(C(C)=O)CC4)CC3)c3ncnc(N)c23)ccc1NC(=O)c1cc2ccccc2n1C` (stereo unspecified), the Potency entry with SKOV3 and in the assay with Tov112D was “inactive” each time.

With `Nc1nc(Nc2ccc(S(N)(=O)=O)cc2)nn1C(=O)c1c(F)cccc1F`, the Potency entry in the assay on SKOV3 was “inactive”. Besides, in assay [2] (HiBiT), the Potency was 2.49 µM (active). The activity change, negative = inhibition in assay [2] (Viability) was 19%.

For `C[C@@H]1COC(Nc2ccc3ncnc(Nc4ccc(OCc5nccs5)c(Cl)c4)c3c2)=N1`, the Potency in the assay on SKOV3 was 14.1 µM (active). Also, the activity change, negative = inhibition in assay [2] (Viability) is -24%.

Turning to `CC(C)(O)CCc1ccc(OCc2cc(-c3cccc(OC(F)F)c3)c3ncccc3c2)cc1`, the Potency result in the assay on Tov-21-G and with Tov112D was “inactive” throughout.

In the case of `CN(C)c1nc(Cc2ccc(NC(=O)c3ccc4ccccc4c3)cc2)nc(Cl)c1CC(=O)O`, the Potency result with Tov-21-G and with Tov112D was “inactive” in each case.

Regarding `CS(=O)(=O)c1ccc(-c2cnc(N)c(C(=O)Nc3ccccc3)n2)cc1`, the Potency in the assay on Tov-21-G is 8.91 µM (active). Moreover, the Potency entry in the assay with Tov112D was “inactive”.

With `C=CC(=O)Nc1cc2c(Nc3ccc(F)c(Cl)c3)ncnc2cc1OCCCN1CCOCC1`, the Potency with SKOV3 was 3.16 µM (active); in the assay with astro, 11.2 µM (active); in assay [2] (HiBiT), 15.7 µM (active). The Potency entry in the assay on Tov112D is “inactive”. In addition, the activity change, negative = inhibition in assay [2] (Viability) is -26.8%.

For the compound `Cc1cc(Nc2cc(N3CCN(C)CC3)nc(Sc3ccc(NC(=O)C4CC4)cc3)n2)n[nH]1`, in the assay on Tov-21-G, the Potency result was “inactive”.

Regarding `COc1cc(C(=O)N2CCC(N3CCN(C)CC3)CC2)ccc1Nc1ncc2c(n1)N(C)c1ccccc1C(=O)N2C`, the Potency in the assay with SKOV3 is 8.91 µM (active). Besides, in assay [2] (Viability), the activity change, negative = inhibition is -1.11%.

With `Cc1nc2ccc(CN(C)c3ccc(C(=O)N[C@@H](CCC(=O)O)C(=O)O)s3)cc2c(=O)[nH]1`, the Potency result in the assay on SKOV3 and with astro was “inactive” in each case. The Potency in the assay on Tov112D is 0.316 µM (active). For the same compound, the activity, negative = cell killing in assay [1] (at 45.9 µM (top of the series), tumour line D) is -5.32% and -11.6%; in assay [1] (at 46.1 µM (top of the series), tumour line C), 0.947% and 1.27%.

As for `O=C(Cc1ccc(-c2ccc(OCCN3CCOCC3)cc2)cn1)NCc1ccccc1`, the values for the Potency in the assay with Tov-21-G and in the assay with Tov112D were 2 µM (active) and 1 µM (active), respectively.

In the case of `Nc1ccccc1NC(=O)c1ccc(CNC(=O)OCc2cccnc2)cc1`, the Potency with Tov-21-G is 8.91 µM (active).

`CN(C)CC(C)(C)CNc1nn2c(-c3ccccc3)nnc2cc1C1CCC1`: the Potency entry in the assay with Tov-21-G and with Tov112D was “inactive” each time.

As for `CCOC(=O)C1=C(C)NC2=C(C(=O)CC(C)(C)C2)C1c1ccc(-c2ccccc2)cc1` (stereo unspecified), the Potency is 10 µM (active) in the assay with SKOV3, 31.6 µM (active) in the assay on Tov112D and 2.49 µM (active) in assay [2] (HiBiT). The activity change, negative = inhibition in assay [2] (Viability) is -16.2%.

Take `O=c1c2ccccc2nc2n1CCc1c-2[nH]c2ccccc12`: the Potency result in the assay with Tov-21-G and in the assay with Tov112D was “inactive” throughout.

Consider `Cc1ccc2nc(NC(=O)CSc3nc4c(c(=O)n3-c3ccccc3)SCC4)sc2c1`, for which the Potency entry in the assay on Tov-21-G and in the assay on Tov112D was “inactive” each time.

Take `O=C(Nc1ncc(-c2cc(C(F)F)nn2-c2c(Cl)cccc2Cl)s1)C1CC1`: the Potency with Tov-21-G is 1.78 µM (active); with Tov112D, 1.58 µM (active).

With `Cc1c(C)n(Cc2ccc(-c3ccccc3C(=O)O)cc2)c2ccc(C(=O)N[C@@H](C)c3ccc([N+](=O)[O-])cc3)cc12`, the Potency result in the assay with Tov-21-G and in the assay with Tov112D was “inactive” each time.

On to `Cc1nc(Nc2n[nH]c3c2CN(C(=O)N[C@H](CN(C)C)c2ccccc2)C3(C)C)c2sccc2n1`, for which the Potency was 7.08 µM (active) with SKOV3, 8.91 µM (active) in the assay on Tov112D and 0.0625 µM (active) in assay [2] (HiBiT). Also, the activity change, negative = inhibition in assay [2] (Viability) is 5.01%.

With `Cc1cc(CN2CCN(c3c(Br)cnc4nc(-c5ccc(N6CCN(C)CC6)cc5)[nH]c34)CC2)no1`, the Potency entry in the assay with SKOV3 was “inactive”. Further, the Potency is 8.83 µM (active) in assay [2] (HiBiT) and 11.1 µM (active) in assay [2] (Viability).

Turning to `Cc1cn(-c2cc(NC(=O)c3ccc(C)c(Nc4nccc(-c5cccnc5)n4)c3)cc(C(F)(F)F)c2)cn1`, the Potency result in the assay with Tov-21-G and with Tov112D was “inactive” in each case.

For `O=C(O)c1ccc2c(c1)nc(Nc1cccc(Cl)c1)c1ccncc12`, the Potency with Tov-21-G is 22.4 µM (active).

`CC(C)c1cc(C(=O)N2Cc3ccc(CN4CCN(C)CC4)cc3C2)c(O)cc1O`: the Potency in the assay with Tov-21-G was 0.355 µM (active).

As for `CCS(=O)(=O)c1cccc(-c2cc(C(=O)NC3CCN(C)CC3)c(C)c3[nH]c4ncc(C)cc4c23)c1`, the Potency was 5.62 µM (active) in the assay with SKOV3, 2 µM (active) in the assay on Tov112D and 2.79 µM (active) in assay [2] (HiBiT).
